Inconclusive results are not listed. The source made the active and inactive calls. How the source made its calls, unless noted: active means hit-call score of the fitted dose curve at least 0.9, where 1 is the maximum; inactive means score below 0.9.

Test [1] addresses Retinoic acid receptor RXR-alpha (Homo sapiens) (UniProt P19793). As to the kind of experiment: ATG_RXRa_TRANS: Attagene TRANS-FACTORIAL HepG2 Assay for human Retinoid X Receptor alpha (RXRa) (AID 2283012; active means hit-call score of the fitted dose curve at least 0.9, where 1 is the maximum). In short, it runs like this:
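Chimeric NR-GAL4 trans-activation in HepG2, 24 h treatment; reporter transcripts quantified by fluorescence on capillary electrophoresis, analysed for upward change from DMSO.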

Test [2] concerns the target human Retinoid X Receptor beta (RXRb), RXRB (gene 6257) (UniProt P28702). As to the kind of experiment: ATG_RXRb_TRANS: Attagene TRANS-FACTORIAL HepG2 Assay for human Retinoid X Receptor beta (RXRb) (AID 2283013; active means hit-call score of the fitted dose curve at least 0.9, where 1 is the maximum). In outline: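 After a 24 h incubation with test chemical, transfected HepG2 cells carrying NR-Gal4 fusions and GAL4-UAS reporter transcription units yield RNA whose reporter cDNA is FAM-labelled, HpaI-cut and sized by capillary electrophoresis; increases over DMSO are scored.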

Read-out in test [3]: E-selectin (Homo sapiens) (UniProt P16581)
Kind of test: BSK_3C_Eselectin: BioMAP Diversity Plus: 3C Assay for Eselectin Biomarker Activity (AID 2283015).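 On outcome: cell surface E-selectin protein quantified by ELISA 24 h after dosing.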 The note with it: primary human endothelial cells (HUVEC); actives raise or lower the signal. In outline:
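ELISA read-out of E-selectin on endothelial monolayers after 24 h chemical treatment. Human umbilical vein primary cells served as the system, with DMSO defining baseline activity for bidirectional fitting.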

Read-out in test [4]: Interleukin-1 alpha (IL1a), IL1A (gene 3552)
Kind of test: BSK_BE3C_IL1a: BioMAP Diversity Plus: BE3C Assay for Interleukin-1 alpha (IL1a) Biomarker Activity (AID 2283016). The note with it: primary human bronchial epithelial cells; actives raise or lower the signal. In short, it runs like this:
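Measured in human lung primary bronchial epithelial cells: IL-1a by ELISA at 24 h after dosing, with bidirectional fitting against DMSO.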

Read-out in test [5]: Monocyte Chemoattractant Protein-1 (MCP1), CCL2 (gene 6347)
As to the kind of experiment: BSK_3C_MCP1: BioMAP Diversity Plus: 3C Assay for Monocyte Chemoattractant Protein-1 (MCP1) Biomarker Activity (AID 2283017). The following applies: primary human endothelial cells (HUVEC); actives raise or lower the signal. In short, it runs like this: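 ELISA read-out of MCP-1 from human umbilical vein endothelial cell cultures harvested 24 h post-dosing. Gain or loss of signal was fitted relative to DMSO.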

Read-out in test [6]: Monocyte Chemoattractant Protein-1 (MCP1), CCL2 (gene 6347)
As to the kind of experiment: BSK_4H_MCP1: BioMAP Diversity Plus: 4H Assay for Monocyte Chemoattractant Protein-1 (MCP1) Biomarker Activity (AID 2283018). The following applies: primary human endothelial cells (HUVEC); actives raise or lower the signal. In short, it runs like this:
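Primary human umbilical vein endothelium is exposed to chemical for 24 h before MCP-1 is assayed by ELISA. Concentration-response fitted bidirectionally relative to DMSO.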

Read-out in test [7]: Human Leukocyte Antigen - DR isotype (HLADR), HLA-DRA (gene 3122)
As to the kind of experiment: BSK_3C_HLADR: BioMAP Diversity Plus: 3C Assay for Human Leukocyte Antigen - DR isotype (HLADR) Biomarker Activity (AID 2283019).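 On outcome: ELISA of cell-surface HLA-DR on HUVEC 24 h after dosing.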 The following applies: primary human endothelial cells (HUVEC); actives raise or lower the signal. In outline:
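ELISA readout of surface HLA-DR on human umbilical vein endothelium, taken 24 h after chemical treatment. Gain- and loss-of-signal were both fitted relative to DMSO.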

Read-out in test [8]: Interleukin-8 (IL8), CXCL8 (gene 3576)
As to the kind of experiment: BSK_3C_IL8: BioMAP Diversity Plus: 3C Assay for Interleukin-8 (IL8) Biomarker Activity (AID 2283020). The note with it: primary human endothelial cells (HUVEC); actives raise or lower the signal. In outline: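 Using DMSO-treated wells as the baseline, bidirectional curve fitting was applied to ELISA-measured IL-8 from human umbilical vein endothelial cultures sampled 24 h after compound addition.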

Read-out in test [9]: Monokine induced gamma interferon (MIG), CXCL9 (gene 4283)
Kind of test: BSK_3C_MIG: BioMAP Diversity Plus: 3C Assay for Monokine induced gamma interferon (MIG) Biomarker Activity (AID 2283021). The following applies: primary human endothelial cells (HUVEC); actives raise or lower the signal. In outline: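 ELISA-measured MIG in dosed HUVEC 3C cultures at 24 h, analysed by bidirectional fitting with DMSO defining baseline activity.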

Test [10] can be described thus: BSK_3C_SRB: Viability Assessment in the BioMAP Diversity Plus: 3C Assay (AID 2283023).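 Further: fitted both ways against DMSO so a hit may be signal rise or drop.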 The note with it: primary human endothelial cells (HUVEC). In outline:
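Absorbance at 560 nm of sulforhodamine B-stained (0.1%) total protein served as a cytotoxicity readout in human umbilical vein endothelial cells, 24 h after chemical treatment. Signal was fitted bidirectionally relative to DMSO.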

Read-out in test [11]: Matrix Metallopeptidase 1 (MMP1), MMP1 (gene 4312)
Kind of test: BSK_BE3C_MMP1: BioMAP Diversity Plus: BE3C Assay for Matrix Metallopeptidase 1 (MMP1) Biomarker Activity (AID 2283024). The note with it: primary human bronchial epithelial cells; actives raise or lower the signal. In outline:
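In this multiplexed primary-cell system, human bronchial epithelium received chemicals for 24 h before an ELISA for MMP1. Values reflect bidirectional fits normalised to the DMSO baseline.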

The nature of test [12]: BSK_3C_Vis: BioMAP Diversity Plus: 3C Assay for Morphology Visualization (AID 2283025).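 Further: fitted both ways so gain or loss versus DMSO counts.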 The following applies: primary human endothelial cells (HUVEC). In short, it runs like this: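 Light-microscopy morphology readout, 24 h exposure, human primary umbilical vein endothelium; analysed relative to DMSO with bidirectional fitting.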
Read-out in test [13]: Pselectin, SELP (gene 6403)
Kind of test: BSK_4H_Pselectin: BioMAP Diversity Plus: 4H Assay for Pselectin Biomarker Activity (AID 2283026). The following applies: primary human endothelial cells (HUVEC); actives raise or lower the signal. In outline: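 Bidirectional fits against DMSO gave the endpoint. Cells: primary human umbilical vein endothelium, chemical-treated for 24 h before ELISA detection of P-selectin.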

A short description of test [14]: BSK_4H_SRB: Viability Assessment in the BioMAP Diversity Plus: 4H Assay (AID 2283027).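 Further: cells exposed to compound for 24 h before staining.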 The note with it: primary human endothelial cells (HUVEC). In short, it runs like this:
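Cytotoxicity read-out in primary human endothelial cells: after 24 h compound exposure, cells were TCA-fixed (10%), stained with 0.1% SRB and absorbance taken at 560 nm. Values fitted in both directions relative to DMSO.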

A short description of test [15]: BSK_BE3C_SRB: Viability Assessment in the BioMAP Diversity Plus: BE3C Assay (AID 2283028). The note with it: primary human bronchial epithelial cells. In short, it runs like this:
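Cells (human bronchial epithelial, primary) are treated with chemicals, and after 24 h the parallel cultures are fixed in 10% TCA. These are then stained with 0.1% SRB and read at 560 nm. Gain or loss of signal is fitted relative to DMSO.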

Read-out in test [16]: Thrombomodulin, THBD (gene 7056)
Kind of test: BSK_3C_Thrombomodulin: BioMAP Diversity Plus: 3C Assay for Thrombomodulin Biomarker Activity (AID 2283029). The following applies: primary human endothelial cells (HUVEC); actives raise or lower the signal. In outline:
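In a multiplexed primary-cell system, human umbilical vein endothelium received chemical and was assayed 24 h later for thrombomodulin by ELISA. Parallel cultures were SRB-stained (0.1% SRB after 10% TCA fixation, read at 560 nm) to flag cytotoxicity.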

Read-out in test [17]: Vascular endothelial growth factor receptor 2 (Homo sapiens) (UniProt P35968)
Kind of test: BSK_4H_VEGFRII: BioMAP Diversity Plus: 4H Assay for Vascular endothelial growth factor receptor 2 (VEGFR2) Biomarker Activity (AID 2283031). The following applies: primary human endothelial cells (HUVEC); actives raise or lower the signal. In outline:
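ELISA read-out of VEGFRII in primary human umbilical vein endothelium, taken 24 h after chemical treatment. Responses are expressed relative to DMSO, with bidirectional fitting.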

Read-out in test [18]: Urokinase-type plasminogen activator receptor (uPAR), PLAUR (gene 5329)
As to the kind of experiment: BSK_4H_uPAR: BioMAP Diversity Plus: 4H Assay for Urokinase-type plasminogen activator receptor (uPAR) Biomarker Activity (AID 2283030). The note with it: primary human endothelial cells (HUVEC); actives raise or lower the signal. In short, it runs like this: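 Cell-surface uPAR ELISA signal, measured 24 h after dosing human umbilical vein endothelial cells, was analyzed with bidirectional fitting relative to DMSO. Parallel SRB staining of total protein tracked overt cytotoxicity.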

Test [19] addresses human Vitamin D Receptor (VDR), VDR (gene 7421) (UniProt P11473). As to the kind of experiment: ATG_VDR_TRANS: Attagene TRANS-FACTORIAL HepG2 Assay for human Vitamin D Receptor (VDR) (AID 2283022; active means hit-call score of the fitted dose curve at least 0.9, where 1 is the maximum). In outline: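 Steps: transfect HepG2 with GAL4-UAS-driven reporter constructs; dose compounds 24 h; isolate RNA, reverse-transcribe, PCR-amplify with 6-FAM-labelled primer extension and HpaI digestion; quantify fragments by capillary electrophoresis relative to DMSO.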

The target in test [20] is human Thyroid Receptor alpha (THRa1), THRA (gene 7067) (UniProt P10827). Kind of test: ATG_THRa1_TRANS: Attagene TRANS-FACTORIAL HepG2 Assay for human Thyroid Receptor alpha (THRa1) (AID 2283014; active means hit-call score of the fitted dose curve at least 0.9, where 1 is the maximum). In outline:
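Reporter transcript induction, read by capillary electrophoresis of 6-FAM-labelled RT-PCR products, reflects activity of a transfected THRa1-Gal4 fusion in HepG2 liver cells. Cells were dosed for 24 h; activity was fitted in the positive direction against DMSO.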

Chain of E-selectin (Homo sapiens) (P16581 whole entry, looked up): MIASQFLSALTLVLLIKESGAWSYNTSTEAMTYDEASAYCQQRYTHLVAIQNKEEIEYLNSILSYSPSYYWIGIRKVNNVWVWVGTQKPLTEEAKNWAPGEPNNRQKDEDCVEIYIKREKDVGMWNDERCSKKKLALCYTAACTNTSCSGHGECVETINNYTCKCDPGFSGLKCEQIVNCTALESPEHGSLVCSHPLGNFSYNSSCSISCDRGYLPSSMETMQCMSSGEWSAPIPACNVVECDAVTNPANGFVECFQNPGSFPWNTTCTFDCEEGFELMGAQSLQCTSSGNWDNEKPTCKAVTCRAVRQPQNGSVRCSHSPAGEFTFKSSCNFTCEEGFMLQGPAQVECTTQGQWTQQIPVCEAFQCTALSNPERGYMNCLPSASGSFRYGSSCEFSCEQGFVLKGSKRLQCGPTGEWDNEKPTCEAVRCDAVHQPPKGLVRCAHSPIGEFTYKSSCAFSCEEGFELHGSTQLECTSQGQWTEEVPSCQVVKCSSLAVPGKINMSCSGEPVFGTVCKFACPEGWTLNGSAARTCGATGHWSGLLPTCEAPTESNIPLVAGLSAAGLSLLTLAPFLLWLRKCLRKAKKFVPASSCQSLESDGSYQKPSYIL
Chain of Retinoic acid receptor RXR-alpha (Homo sapiens) (P19793 whole entry, looked up, the tested form may be a part): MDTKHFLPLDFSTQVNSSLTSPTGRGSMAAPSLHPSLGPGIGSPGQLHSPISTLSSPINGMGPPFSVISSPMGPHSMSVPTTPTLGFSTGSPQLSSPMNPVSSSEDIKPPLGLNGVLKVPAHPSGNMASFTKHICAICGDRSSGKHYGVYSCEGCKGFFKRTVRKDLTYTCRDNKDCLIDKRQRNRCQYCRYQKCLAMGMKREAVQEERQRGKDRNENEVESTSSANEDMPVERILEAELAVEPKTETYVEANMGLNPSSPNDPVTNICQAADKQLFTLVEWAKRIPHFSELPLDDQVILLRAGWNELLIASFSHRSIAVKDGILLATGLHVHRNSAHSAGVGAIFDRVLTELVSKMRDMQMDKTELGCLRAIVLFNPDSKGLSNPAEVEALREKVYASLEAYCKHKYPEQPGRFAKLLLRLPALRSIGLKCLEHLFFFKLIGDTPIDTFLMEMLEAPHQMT
Chain of human Retinoid X Receptor beta (RXRb), RXRB (gene 6257) (P28702 whole entry, looked up, the tested form may be a part): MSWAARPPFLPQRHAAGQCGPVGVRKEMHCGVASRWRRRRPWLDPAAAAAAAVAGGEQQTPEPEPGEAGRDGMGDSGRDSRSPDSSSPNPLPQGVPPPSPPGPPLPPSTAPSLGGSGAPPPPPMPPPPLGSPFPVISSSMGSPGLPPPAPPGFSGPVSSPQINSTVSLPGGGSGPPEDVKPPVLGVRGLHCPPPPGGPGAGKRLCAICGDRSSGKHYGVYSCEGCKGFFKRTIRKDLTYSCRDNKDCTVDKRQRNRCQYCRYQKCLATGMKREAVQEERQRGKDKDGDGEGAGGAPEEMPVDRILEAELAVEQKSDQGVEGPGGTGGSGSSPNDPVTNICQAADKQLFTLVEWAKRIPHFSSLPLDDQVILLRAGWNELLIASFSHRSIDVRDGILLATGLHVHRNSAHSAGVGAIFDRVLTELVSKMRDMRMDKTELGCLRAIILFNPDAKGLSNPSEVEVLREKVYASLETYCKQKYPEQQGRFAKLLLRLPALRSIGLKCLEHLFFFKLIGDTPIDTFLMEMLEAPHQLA
Chain of human Vitamin D Receptor (VDR), VDR (gene 7421) (P11473 whole entry, looked up, the tested form may be a part): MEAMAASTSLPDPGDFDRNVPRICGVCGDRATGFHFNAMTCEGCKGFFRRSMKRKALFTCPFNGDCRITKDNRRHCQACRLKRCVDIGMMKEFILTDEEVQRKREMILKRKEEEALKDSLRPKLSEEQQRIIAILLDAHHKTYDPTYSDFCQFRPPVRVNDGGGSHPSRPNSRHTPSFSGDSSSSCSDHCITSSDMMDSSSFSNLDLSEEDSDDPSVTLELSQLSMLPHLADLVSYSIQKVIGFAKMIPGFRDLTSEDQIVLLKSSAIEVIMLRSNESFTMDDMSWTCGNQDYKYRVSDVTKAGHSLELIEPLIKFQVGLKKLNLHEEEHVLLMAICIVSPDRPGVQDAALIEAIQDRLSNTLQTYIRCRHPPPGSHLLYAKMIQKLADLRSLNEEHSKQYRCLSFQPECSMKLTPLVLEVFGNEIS
Chain of human Thyroid Receptor alpha (THRa1), THRA (gene 7067) (P10827 whole entry, looked up, the tested form may be a part): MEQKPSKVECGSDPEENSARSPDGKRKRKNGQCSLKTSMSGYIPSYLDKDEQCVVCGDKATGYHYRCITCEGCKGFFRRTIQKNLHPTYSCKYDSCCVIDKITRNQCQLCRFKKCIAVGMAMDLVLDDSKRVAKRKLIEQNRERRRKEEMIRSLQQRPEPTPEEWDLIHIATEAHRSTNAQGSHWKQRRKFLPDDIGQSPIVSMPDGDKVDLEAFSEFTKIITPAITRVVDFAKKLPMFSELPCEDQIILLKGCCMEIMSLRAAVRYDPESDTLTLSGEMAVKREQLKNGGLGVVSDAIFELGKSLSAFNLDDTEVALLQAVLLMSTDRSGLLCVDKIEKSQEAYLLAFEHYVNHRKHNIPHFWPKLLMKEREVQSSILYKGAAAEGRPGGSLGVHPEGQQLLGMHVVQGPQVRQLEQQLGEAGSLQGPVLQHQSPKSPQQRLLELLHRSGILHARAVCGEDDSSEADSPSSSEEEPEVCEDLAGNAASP

One may read the AC50 as the concentration giving half of the maximal activity seen. Take `CC(C)COC(=O)c1ccccc1C(=O)OCC(C)C`: the molecule was called inactive in test [1], in test [4], in test [9], in [11], in test [12] and in test [13]. Moreover, the result in test [14], in [15], in test [16] and in [17] was inactive. Moreover, the AC50 in [2] was 43.6 µM (active); in [3], 28.8 µM (active); in [5], 37 µM (active); in test [6] it was 20 µM (active); in test [7], 32.3 µM (active); in [8] it was 31.5 µM (active). For the same molecule, in [10], the AC50 is 31.5 µM (active).
Regarding `OCCOCCO`, the molecule was classed as inactive in test [1], in test [2], in test [3], in test [4], in test [5] and in test [6]. The result in test [7], in test [8], in [9], in [10], in test [12] and in test [13] was inactive. Besides, the outcome in [14], in test [15], in test [18] and in [17] was inactive.
For the molecule `CC(C)(C)C(O)(CCc1ccc(Cl)cc1)Cn1cncn1` (stereo not drawn), the molecule was called inactive in test [1], in test [3], in test [4], in test [5], in test [6] and in [7]. Moreover, the outcome in test [8], in test [9], in [19], in [10], in [12] and in [13] was inactive. Moreover, the outcome in [14], in test [15], in test [16] and in test [17] was inactive.
For the molecule `CCC12COCN1COC2`, the molecule was classed as inactive in test [1], in test [3], in test [4], in [5], in test [6] and in test [7]. The outcome in [8], in [9], in test [10], in test [12], in [13] and in test [14] was inactive. For the same molecule, the result in test [15] and in test [17] was inactive.
Consider `O=C(Oc1ccc(Br)cc1)N1CCN2CCC1CC2`, for which the call in test [1], in test [3], in [4], in test [5], in [6] and in test [7] was inactive. Moreover, the outcome in test [8], in [9], in test [10], in test [11], in test [12] and in [13] was inactive. For the same molecule, the outcome in test [14], in [15], in [16], in test [18] and in test [17] was inactive.
With `CN(C)C(=O)Nc1ccc(Cl)cc1`, the molecule was called inactive in test [1], in test [20], in test [3], in [4], in [5] and in test [6]. In addition, the outcome in test [7], in test [8], in test [9], in [10], in [11] and in test [12] was inactive. Besides, the outcome in [13], in [14], in test [15], in [16], in test [18] and in test [17] was inactive.
With `C=CCc1ccc2c(c1)OCO2`, the molecule was called inactive in test [1], in test [2], in [3], in test [4], in [5] and in [6]. Also, the outcome in test [7], in test [8], in test [9], in [10], in [12] and in test [13] was inactive. Further, the outcome in [14], in [15] and in test [17] was inactive.

The values above are taken from PubChem BioAssay (EPA / NIEHS).
